12 compounds from PubChem BioAssay (EPA / NIEHS) can be followed below.

Several values for one entry are separate records, joined by “and”; a condition that tells them apart may be missing. Equal entries are not always repeated. Some structures have more than one record in an assay (separate samples or runs), and their calls can disagree. Activity calls are given as the source filed them. The calls were made as follows: active = hit-call score of the fitted dose curve at least 0.9, where 1 is the maximum; inactive = score below 0.9.

Assay [1] in a line: ATG_CRE_CIS: Attagene CIS-FACTORIAL HepG2 Assay for human cAMP Responsive Element (CRE) binding protein 3 (AID 2282926). To be noted: HepG2 CRE cis-reporter, Attagene multiplexed mRNA; actives raise or lower the signal. The essentials:
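HepG2 cells transiently transfected with cis-element-driven multiple reporter transcription units; CRE reporter mRNA measured 24 h after dosing by RT-PCR, 6-FAM labelling, HpaI digestion and capillary electrophoresis. Bidirectional fit versus DMSO baseline.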

In assay [2] the target is CCAAT/enhancer-binding protein beta (Homo sapiens) (UniProt P17676). The assay is described as follows: ATG_C_EBP_CIS: Attagene CIS-FACTORIAL HepG2 Assay for human CCAAT/Enhancer Binding Protein (C/EBP) beta (AID 2282927). To be noted: HepG2 Attagene cis-factorial transcription factor reporter; actives raise or lower the signal. The essentials:
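Changes in reporter mRNA, rather than exogenous chimeric receptor activity, reflect native C/EBP signalling in transfected HepG2 cells dosed for 24 h; transcripts are detected by RT-PCR and capillary electrophoresis.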

Assay [3] can be described thus: ATG_CMV_CIS: Attagene CIS-FACTORIAL HepG2 Assay for human CMV (Internal Marker) (AID 2282928).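 Also: endpoint acts as a background internal control marker rather than a target.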 To be noted: HepG2 CMV promoter reporter, transcription factor profiling; actives raise or lower the signal. The essentials: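 After transient transfection of HepG2 with reporter transcription units driven by cis-regulatory promoters, cells receive test chemical for 24 h. Labeled reporter amplicons, digested with HpaI, are sized and quantified by capillary electrophoresis against DMSO.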

Assay [4] can be described thus: ATG_DR4_LXR_CIS: Attagene CIS-FACTORIAL HepG2 Assay for human Liver X Receptor (LXR), DR4 submotif (AID 2282929). Particulars: HepG2 Attagene DR4 cis-reporter, mRNA transcription; actives raise or lower the signal. The procedure, abridged: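 Endogenous factor activity at a DR4 cis-element is read as reporter mRNA in transiently transfected HepG2 cells. Exposure lasts 24 h; transcripts are amplified, fluorescently labelled and sized by capillary electrophoresis, with DMSO as baseline.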

The target of assay [5] is Aryl hydrocarbon receptor (Homo sapiens) (UniProt P35869). The experiment in a line: ATG_Ahr_CIS: Attagene CIS-FACTORIAL HepG2 Assay for human Aryl Hydrocarbon Receptor (Ahr) (AID 2282930). To be noted: HepG2 AhR cis-factorial reporter transcription; actives raise or lower the signal. The essentials: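 HepG2, transient MRTU (cis) transfection, 24 h exposure. RNA → cDNA → PCR → 6-FAM primer extension → HpaI 2 h 37 C → CE. Fit: bidirectional, DMSO baseline.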
Aryl hydrocarbon receptor (Homo sapiens), sequence (P35869 whole entry, looked up): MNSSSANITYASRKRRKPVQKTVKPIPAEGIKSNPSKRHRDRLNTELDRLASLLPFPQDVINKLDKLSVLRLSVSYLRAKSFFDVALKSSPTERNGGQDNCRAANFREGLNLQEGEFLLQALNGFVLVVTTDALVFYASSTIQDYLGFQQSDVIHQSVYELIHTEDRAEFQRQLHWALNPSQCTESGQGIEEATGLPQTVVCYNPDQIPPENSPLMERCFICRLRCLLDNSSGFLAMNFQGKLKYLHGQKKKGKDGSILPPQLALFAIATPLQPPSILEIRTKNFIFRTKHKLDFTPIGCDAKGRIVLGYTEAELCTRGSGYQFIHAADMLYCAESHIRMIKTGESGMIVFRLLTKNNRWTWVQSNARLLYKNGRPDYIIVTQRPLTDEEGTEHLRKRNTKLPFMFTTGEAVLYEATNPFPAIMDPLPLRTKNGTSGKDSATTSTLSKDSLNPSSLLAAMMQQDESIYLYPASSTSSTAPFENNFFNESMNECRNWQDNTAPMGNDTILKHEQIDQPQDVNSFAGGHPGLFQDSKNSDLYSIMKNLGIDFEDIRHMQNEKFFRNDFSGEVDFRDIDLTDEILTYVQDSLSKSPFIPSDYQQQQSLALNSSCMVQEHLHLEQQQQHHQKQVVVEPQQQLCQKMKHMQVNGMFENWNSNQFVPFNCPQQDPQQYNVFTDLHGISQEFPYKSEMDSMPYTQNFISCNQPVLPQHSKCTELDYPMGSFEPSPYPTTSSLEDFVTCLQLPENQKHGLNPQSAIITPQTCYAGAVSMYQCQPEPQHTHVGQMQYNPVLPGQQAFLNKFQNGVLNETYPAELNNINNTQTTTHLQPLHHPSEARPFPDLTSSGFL

A short description of assay [6]: ATG_AP_1_CIS: Attagene CIS-FACTORIAL HepG2 Assay for human Activator Protein 1 (AP-1) (AID 2282931). Particulars: HepG2 Attagene cis-factorial AP-1 reporter mRNA; actives raise or lower the signal. The essentials:
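Fluorescence of labelled PCR fragments separated by capillary electrophoresis gives reporter mRNA levels. HepG2 with transfected cis-regulated reporter units, 24 h exposure; DMSO serves as baseline for bidirectional curve fits.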

The nature of assay [7]: ATG_AP_2_CIS: Attagene CIS-FACTORIAL HepG2 Assay for human Activator Protein 2 (AP-2) (AID 2282932). Particulars: HepG2 AP-2 cis-reporter, Attagene transcription factor profiling; actives raise or lower the signal. The procedure, abridged: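 HepG2, transient MRTU transfection, cis-regulated reporters; 24 h compound exposure; RNA isolated, RT-PCR, 6-FAM labelling, HpaI digest, CE fluorescence. DMSO = negative control/baseline, bidirectional fit.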

Assay [8] can be described thus: ATG_BRE_CIS: Attagene CIS-FACTORIAL HepG2 Assay for human Bone Morphogenetic Protein (BMP) Response Element (BRE) (AID 2282933). To be noted: HepG2 BMP response element reporter, Attagene transcription factor profiling; actives raise or lower the signal. The essentials: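 After a 24 h chemical treatment, transiently transfected HepG2 cells were lysed for RNA; reporter transcripts were quantified by fluorescent RT-PCR and capillary electrophoresis, normalised to DMSO.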

Assay [9] is described as follows: APR_HepG2_CellLoss_72hr: Apredica 72-hour HepG2 Assay for Cell Loss (AID 2282915). To be noted: high-content imaging. The procedure, abridged:
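Cell number comes from Hoechst 33342-labelled nuclei, imaged at 20x after 3.7% formaldehyde fixation. Dosing was 0.39–200 uM, ten concentrations in duplicate, 0.5% DMSO final, for 72 h. Bidirectional fit relative to DMSO baseline.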

Assay [10] is described as follows: APR_HepG2_P-H2AX_72hr: Apredica 72-hour HepG2 Assay for H2AX Phosphorylation (AID 2282916).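 Also: phospho-histone H2A.x immunostain intensity per cell marking DNA damage.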 To be noted: imaging, actives raise or lower the signal. The essentials: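 HepG2; cpd 0.39–200 uM ×10 conc, duplicates; 0.5% DMSO; 72 hr. Fix 3.7% formaldehyde 30 min RT, 0.5% Triton X-100 10 min. Anti-phospho-H2A.x 1:200 + Hoechst 2 ug/mL, 60 min RT; ArrayScan imaging.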

A short description of assay [11]: APR_HepG2_MitoMembPot_72hr: Apredica 72-hour HepG2 Assay for Mitochondrial Membrane Potential (AID 2282917). To be noted: imaging, actives raise or lower the signal. The procedure, abridged: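 Membrane potential read by MitoTracker Red CMXRos (250 nM, 30 min, pre-fixation) fluorescence imaging of HepG2 after 72 hr exposure. Ten concentrations, 0.39–200 uM, duplicate wells, 0.5% DMSO; fitted in both directions against DMSO baseline.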

A short description of assay [12]: APR_HepG2_MitoticArrest_72hr: Apredica 72-hour HepG2 Assay for Mitotic Arrest (AID 2282918). To be noted: high-content imaging, actives raise or lower the signal. The essentials:
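HepG2 cells treated 72 h at 0.39–200 uM, 0.5% DMSO final; formaldehyde-fixed, stained with Hoechst 33342 and phospho-histone H3 antibody, imaged by high-content fluorescence; bidirectional fit versus DMSO.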

The nature of assay [13]: APR_HepG2_MicrotubuleCSK_72hr: Apredica 72-hour HepG2 Assay for Microtubule CSK Stabilty (AID 2282919). To be noted: HepG2 microtubule cytoskeleton, high-content imaging, actives raise or lower the signal. The procedure, abridged:
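Read-out is tubulin fluorescence intensity from high-content imaging of HepG2 cells, with nuclei identified by Hoechst 33342. Treatment lasts 72 h at 0.39–200 uM, and curves are fitted bidirectionally against the DMSO negative control.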

A short description of assay [14]: APR_HepG2_P-H2AX_24hr: Apredica 24-hour HepG2 Assay for H2AX Phosphorylation (AID 2282920). Particulars: high-content imaging, actives raise or lower the signal. The essentials: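 HepG2 cells dosed 24 h at 0.39–200 uM (10 points, duplicate, 0.5% DMSO final). Formaldehyde-fixed and permeabilized, then immunostained for phospho-H2A.x with Hoechst. Fluorescence quantified by high-content imaging, fitted bidirectionally versus DMSO.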

Assay [15] can be described thus: APR_HepG2_StressKinase_72hr: Apredica 72-hour HepG2 Assay for Stress Kinase (AID 2282921). To be noted: HepG2 stress kinase (phospho-c-Jun) imaging, actives raise or lower the signal. The procedure, abridged: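 Dose 0.39–200 uM (10 pts, duplicate), 0.5% DMSO; 72 h; fix 3.7% formaldehyde 30 min RT; Triton permeabilize; anti-phospho-c-Jun/Cy3 + Hoechst 60 min RT; image 20x; fit gain/loss vs DMSO.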

Assay [16] in a line: APR_HepG2_StressKinase_24hr: Apredica 24-hour HepG2 Assay for Stress Kinase (AID 2282922). Particulars: HepG2 stress kinase (phospho-c-Jun) imaging, actives raise or lower the signal. The procedure, abridged:
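HepG2, 24 hr dosing, 0.39–200 uM in duplicate, 0.5% DMSO; formaldehyde fix (3.7%), 0.5% Triton X-100; anti-phospho-c-Jun + Cy3 secondary, Hoechst counterstain; ArrayScan imaging; bidirectional curve fit vs DMSO baseline.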

Assay [17] in a line: APR_HepG2_p53Act_72hr: Apredica 72-hour HepG2 Assay for p53 Activation (AID 2282923).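 Also: average cellular p53 protein immunofluorescence intensity in HepG2 cells.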 Particulars: high-content imaging, actives raise or lower the signal. The procedure, abridged: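 10-pt conc. 0.39–200 uM, duplicate, 0.5% DMSO; 72 hr exposure; 3.7% formaldehyde fix, 0.5% Triton perm; sheep anti-p53/Cy5 + Hoechst; ArrayScan 20x, 6 images/well; gain/loss fit vs DMSO.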
Assay [18] in a line: APR_HepG2_MitoMass_72hr: Apredica 72-hour HepG2 Assay for Mitochondrial Mass (AID 2282924).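 Also: MitoTracker Red CMXRos stain intensity per cell imaged as mitochondrial mass.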 To be noted: high-content imaging, actives raise or lower the signal. The procedure, abridged:
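HepG2, 72 hr cmpd, 10 conc 0.39–200 uM in dup, DMSO 0.5% v/v. MitoTracker Red CMXRos 250 nM 30 min pre-fix; formaldehyde 3.7% fix 30 min RT. HCS imaging, gain/loss fit vs DMSO.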

Assay [19] in a line: APR_HepG2_NuclearSize_72hr: Apredica 72-hour HepG2 Assay for Nuclear Size (AID 2282925). Particulars: high-content imaging, actives raise or lower the signal. The procedure, abridged:
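HepG2; cpd 0.39–200 uM, 10 conc, duplicate; 72 h; DMSO 0.5% v/v; fix 3.7% formaldehyde 30 min RT; Triton permeabilization; Hoechst 2 ug/mL; HCS imaging 20x; nuclear diameter; gain/loss fit vs DMSO.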

Assay [20] addresses Retinoic acid receptor alpha (Homo sapiens) (UniProt P10276). The assay is described as follows: ATG_DR5_RAR_CIS: Attagene CIS-FACTORIAL HepG2 Assay for human Retinoic Acid Receptor Alpha (RARE), DR5 submotif (AID 2282934).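 As to AC50: reporter responds to endogenous RAR alpha beta and gamma in HepG2 not RARA alone.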 To be noted: HepG2 Attagene cis-factorial RARE DR5 reporter, mRNA; actives raise or lower the signal. The essentials:
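HepG2, transient cis-reporter transfection, 24 h exposure. mRNA readout: RT-PCR, FAM label, HpaI cut, capillary electrophoresis. DMSO baseline, gain/loss fitting.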

CCAAT/enhancer-binding protein beta (Homo sapiens), sequence (P17676 whole entry, looked up): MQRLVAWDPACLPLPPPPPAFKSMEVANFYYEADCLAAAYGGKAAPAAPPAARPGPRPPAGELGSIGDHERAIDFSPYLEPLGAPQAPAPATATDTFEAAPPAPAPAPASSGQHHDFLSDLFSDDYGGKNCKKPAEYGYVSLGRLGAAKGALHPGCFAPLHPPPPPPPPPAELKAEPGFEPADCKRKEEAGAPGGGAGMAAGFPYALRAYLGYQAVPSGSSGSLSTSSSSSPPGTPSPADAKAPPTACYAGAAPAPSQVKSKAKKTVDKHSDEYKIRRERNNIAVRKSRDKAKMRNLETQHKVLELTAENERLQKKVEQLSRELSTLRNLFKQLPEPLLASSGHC
Retinoic acid receptor alpha (Homo sapiens), sequence (P10276 whole entry, looked up): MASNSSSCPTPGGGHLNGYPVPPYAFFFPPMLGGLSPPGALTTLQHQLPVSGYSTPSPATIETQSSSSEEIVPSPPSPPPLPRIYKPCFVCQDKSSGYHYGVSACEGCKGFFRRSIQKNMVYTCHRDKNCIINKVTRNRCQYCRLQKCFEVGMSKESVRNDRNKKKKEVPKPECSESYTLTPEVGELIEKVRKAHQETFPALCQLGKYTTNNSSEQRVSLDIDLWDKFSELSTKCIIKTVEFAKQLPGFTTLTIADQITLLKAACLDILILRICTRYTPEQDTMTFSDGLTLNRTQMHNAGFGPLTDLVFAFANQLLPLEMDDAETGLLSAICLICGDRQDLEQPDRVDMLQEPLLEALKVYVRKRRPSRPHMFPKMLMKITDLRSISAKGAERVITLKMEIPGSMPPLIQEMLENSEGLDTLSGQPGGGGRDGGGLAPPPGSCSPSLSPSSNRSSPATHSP

Consider `C=C1CC[C@H]2O[C@]2(C)CC[C@@H]2[C@@H]1CC2(C)C`, for which the call in assay [1], in assay [2], in assay [4], in assay [5], in [6] and in assay [7] was inactive. In addition, the call in assay [8] was inactive. Also, in assay [3], the AC50 is 191 µM (active).

On to `C=CC(O)CCCCC` (stereo unspecified), for which the compound was classed as inactive in assay [1], in assay [2], in assay [3], in assay [5], in assay [6] and in assay [7]. The call in assay [8] was inactive. The AC50 in [4] was 37.3 µM (active).

With `CCC(C)(CCCC(C)C)OC(C)=O` (stereo unspecified), the compound was called inactive in assay [1], in assay [2], in [3], in [4], in assay [6] and in assay [7]. In [8], the compound was classed as inactive. In addition, the AC50 in assay [5] was 71.4 µM (active).

Turning to `CCC=C(C)C=O`, the outcome in assay [1], in assay [2], in assay [3], in assay [4], in assay [5] and in assay [6] was inactive. Also, the compound was classed as inactive in [7] and in assay [8].

Consider `[Na+]`, for which the outcome in assay [1], in assay [2], in [3], in [4], in assay [5] and in assay [6] was inactive. In addition, the outcome in assay [7] and in assay [8] was inactive.

In the case of `CCCOC(=O)CC`, the compound was classed as inactive in assay [1], in assay [2], in [3], in assay [4], in assay [5] and in [6]. Further, the result in assay [7] and in assay [8] was inactive.

On to `C#C[C@]1(O)CC[C@H]2[C@@H]3CCc4cc(O)ccc4[C@H]3CC[C@@]21C`, for which the AC50 was 34.6 µM (active) in [9]; 70.6 µM (active) in assay [10]; 58.1 µM (active) in assay [12]; 83.4 µM (active) in [14]; 28.5 µM (active) in [17]; 66.9 µM (active) and 26.4 µM (active) and 37 µM (active) in assay [1]. The AC50 in assay [2] is 158 µM (active); in [4] it was 100 µM (active) and 34 µM (active); in assay [5], 19.8 µM (active) and 9.23 µM (active); in assay [6] it was 47.3 µM (active); in assay [7], 167 µM (active) and 46.7 µM (active); in [8], 75.6 µM (active) and 48.6 µM (active). In addition, the AC50 in assay [20] was 61 µM (active) and 81.7 µM (active) and 24.8 µM (active). Moreover, the result in assay [11], in assay [13], in assay [15], in [16], in assay [18] and in assay [19] was inactive. The result in [1], in assay [2], in assay [4], in assay [5], in assay [6] and in assay [7] was inactive. The outcome in assay [8] and in [20] was inactive.

As to `C=CCCCCCCCCC(=O)OCC`, the call in [1], in assay [2], in assay [3], in assay [4], in assay [5] and in assay [6] was inactive. Besides, the compound was called inactive in assay [7] and in [8].

Take `N=C1N=C(N)c2ccccc21`: the result in assay [1], in assay [2], in [3], in assay [5], in [6] and in [7] was inactive. Moreover, the outcome in assay [8] was inactive. In addition, the AC50 in assay [4] was 100 µM (active).

Turning to `CC(=O)C1=C(C)[C@@H]2C[C@@]3(C1)[C@H](C)CC[C@H]3C2(C)C`, the AC50 in assay [1] was 76.3 µM (active); in [3], 68.8 µM (active); in assay [4], 58.8 µM (active); in assay [5], 55.3 µM (active); in [6], 76.9 µM (active). The result in assay [2], in assay [7] and in assay [8] was inactive.

In the case of `CN(C)C`, the outcome in assay [1], in assay [2], in assay [3], in assay [4], in assay [5] and in assay [6] was inactive. Also, the compound was classed as inactive in assay [7] and in assay [8].

`O=C(O)CS`: the result in assay [1], in assay [2], in [3], in assay [4], in [5] and in assay [6] was inactive. Besides, the result in [7], in assay [8] and in assay [20] was inactive.

The AC50 is the concentration giving half of the maximal activity seen.
